The text below walks through data of PubChem BioAssay AID463173 (ICCB-Longwood Screening Facility, Harvard Medical School, 2010).

The campaign covered roughly 52,000 compounds. About 4,300 (8.3%) were called active. No stated cut-off is given here; in the data, active means survival mostly below about 52% (no sharp cut-off); inactive means mostly above about 56%. Only a selection was taken, and actives are over-represented in it overall.

The assay concerns DeltatarO mutant. The assay is described as follows: growth inhibition of S. aureus wild type versus tarO mutant, primary screen, teichoic acid synthesis inhibitors, RN4220, OD600 (AID 463173). As to conditions: OD600, 18 h, active compounds read low, screened at 18.75 µg/mL (by protocol).
`CCOc1ccccc1CNC(=O)c1cccn1-c1nnc(N2CCCCC2)s1`: the survival is 131% (inactive). With `Cc1cc(NC(=O)OC2CCCC2)ccc1NC(=O)OC1CCCCC1` the figure was 75% (inactive); with `Cc1ccc2scc(N3CCc4ccccc4C3)c(=O)c2c1`, 73% (inactive). With `Cc1ccc(S(=O)(=O)C2(C(=O)Nc3ccc(Cl)c(C(F)(F)F)c3)CC2)cc1` the figure was 26% (inactive); with `Cc1nc2ccn(Cc3cccs3)c(=O)c2cc1C(=O)Nc1ccccc1`, 84% (inactive). With `Cc1cccc(NC(=O)C2CCCN2S(=O)(=O)c2ccc3nc(-c4ccccc4)[nH]c3c2)c1` (configuration not stated) the figure was 37% (active). As to `CCC(C)NC(=O)c1cc(-c2cccc(OC)c2)on1` (configuration not stated), the survival is 32% (active). As for `COc1cccc(-c2cc(C(=O)NCc3ccc(F)cc3)no2)c1`, the survival was 30% (active). With `COc1cccc(NC(=O)c2sc3nc(C)c(C(=O)Nc4ccc(C)cc4C)c(-c4ccc(C)o4)c3c2N)c1` the figure was 39% (active). With `O=C(Nc1ccc(Cl)cc1)C1CCN(c2nc3ccccc3nc2C(F)(F)F)CC1` the figure was 25% (active). The figure for `Cc1ccc(NC(=O)C2CCCN(c3cnccn3)C2)cc1Cl` (configuration not stated) is 75% (inactive); for `Cc1ccc(NC(=O)CCS(=O)(=O)c2cc(Br)cc3c2N(C(=O)C2CC2)CC3)cc1` it is 90% (inactive); for `COc1ccc(CCNC(=O)CCCn2c(SCC(N)=O)nc3cc4c(cc3c2=O)OCO4)cc1OC` it is 72% (inactive).

For `Cc1ccc(N(CC(=O)N2CCN(c3cccc(Cl)c3)CC2)S(=O)(=O)c2c(C)noc2C)cc1`, the survival was 73% (inactive). With `CCOc1ccc(-c2nnc(SCC(=O)Nc3cccc(C#N)c3)o2)cc1` the figure was 48% (active). The figure for `COc1ccc(NC(=O)CCCN2C(=O)C(c3ccccc3)Oc3cccnc32)c(OC)c1` (configuration not stated) is 81% (inactive). With `CCOc1ccccc1C(=O)N(C)c1ccccc1`, the survival was 92% (inactive). On to `CCOCN(C(=O)Cn1c(C)nc2ccccc21)c1c(C)cccc1CC`, for which the survival was 125% (inactive). The figure for `CCC(Sc1nncn2c1cc1oc(C)cc12)C(=O)Nc1ccc(F)cc1` (configuration not stated) is 54% (inactive); for `COc1cccc(OCc2nc3ccccc3n2Cc2ccccc2)c1` it is 62% (inactive); for `COc1ccc(C(CNC(=O)COc2ccc(Cl)c(C)c2)N2CCOCC2)cc1` (configuration not stated) it is 63% (inactive). Take `COc1cccc(NC(=O)N(Cc2c[nH]c3ccccc23)C2CCCCCC2)c1`: the survival was 46% (inactive). With `O=C(CCCCn1c(=O)c2ccccc2n(Cc2ccccc2F)c1=O)NCc1ccccc1Cl` the figure was 97% (active). With `CC(C)CNC(=O)c1cccc(Cl)c1` the figure was 82% (inactive); with `CCN(CC)CC(=O)Oc1ccc(NC2=NS(=O)(=O)c3ccccc32)cc1`, 96% (inactive). For `COc1cc(NC(=O)CSc2nc3nc(C)c(Cc4ccccc4)c(C)n3n2)cc(OC)c1OC`, the survival was 80% (inactive). With `CCOC(=O)c1ccccc1NC(=O)Nc1cc2c(cc1N1CCCC1)n(C)c(=O)n2C` the figure was 108% (inactive).

For the compound `COc1ccc(NC(=O)c2ccc3c(c2)N(Cc2cccc(Cl)c2)C(=O)c2ccccc2S3=O)cc1Cl` (configuration not stated), the survival is 112% (inactive). In the case of `O=C(CC1C(=O)N(c2ccc(F)cc2)C(=O)N1Cc1ccc2c(c1)OCO2)Nc1ccc(F)cc1` (configuration not stated), the survival was 72% (inactive).

For the compound `O=C(c1ccccc1)C(Nc1ccccn1)c1ccccc1` (configuration not stated), the survival was 99% (inactive).

In the case of `O=C(c1ccc(F)cc1F)N1CCC(c2nc(-c3ccc(S(=O)(=O)N4CCCC4)cc3)no2)CC1`, the survival is 97% (inactive). Regarding `O=C(CCn1cnc2ccccc2c1=O)NCc1ccccc1`, the survival is 109% (inactive).

For `Cc1ccc(-n2nc3c(=O)n(CCCC(=O)NCCc4ccccc4Cl)nc(C)c3c2C)cc1`, the survival is 91% (inactive).

As for `CC(C)Oc1ccc(CNC(=O)c2ccc(Cn3c(=O)c4cccn4c4cccnc43)cc2)cc1`, the survival was 55% (inactive). For `COCCCNC(=O)c1[nH]c2ccccc2c1Sc1ccc(C)cc1`, the survival was 69% (inactive). With `Cc1cccc(C(=O)NNc2ncnc3c2cnn3-c2ccc(C)cc2C)c1` the figure was 106% (inactive); with `COc1ccc(NC(=O)c2nc(SCc3ccc(F)cc3)ncc2Cl)cc1`, 69% (inactive). As to `O=c1[nH]ncc(NCCc2ccccc2)c1Cl`, the survival is 101% (inactive). `CC(C)Oc1cccc(C(=O)Nc2ccc(-c3nc4cc(Cl)cc(Cl)c4o3)cc2)c1`: the survival was 55% (inactive). Turning to `COc1ccccc1OC(C)C(=O)Nc1cccc(-c2nc3ccccc3o2)c1` (configuration not stated), the survival is 18% (active). Consider `O=C(CSc1nc2c(c(=O)[nH]1)CCCC2)Nc1cccc(O)c1`, for which the survival was 68% (inactive).

For the compound `COc1ccccc1NC(=O)c1cc2c(C)nn(-c3ccccc3)c2s1`, the survival is 0% (active). Take `CC(=O)N1CCCn2c1nc1ccccc12`: the survival is 92% (inactive). With `O=C(CCSCc1cccc(Cl)c1)NCCc1ccc(Cl)cc1` the figure was 76% (inactive); with `Cc1ccc(-c2cn3c(n2)sc2cc(C(=O)NC4CCCCCC4)ccc23)cc1`, 94% (inactive); with `CCOc1ccc(NC(=O)C2CCCN(S(=O)(=O)c3c(C)noc3/C=C/N(C)C)C2)cc1` (configuration not stated), 94% (inactive). The figure for `COc1ccccc1CNC(=O)CCC1N=C2c3ccccc3N=C(SCC(=O)NCCc3ccc(OC)c(OC)c3)N2C1=O` (configuration not stated) is 92% (inactive); for `CCS(=O)(=O)N1CCc2cc(C(=O)NCc3ccccc3OC)ccc21` it is 40% (active); for `COC(=O)c1ccccc1NC(=O)CSc1nc2ccsc2c(=O)n1CCC(C)C` it is 88% (inactive).

Turning to `O=C(/C=C/c1ccco1)OCCN1CCOCC1`, the survival was 69% (inactive). The figure for `COc1ccc(C(=O)N(Cc2ccco2)Cc2ccccc2F)cc1Cl` is 98% (inactive); for `CCOc1ccc(CCNC(=O)Cn2nnc(-c3ccc(OC)c(OC)c3)n2)cc1OCC` it is 65% (inactive); for `CC1CN(c2ccc(Cl)cc2)c2nc3c(c(=O)n(CC(=O)O)c(=O)n3C)n2C1` (configuration not stated) it is 84% (inactive).

`CCNC(=O)c1ccc2nc(Cc3ccccc3)oc2c1`: the survival is 101% (inactive). `COc1ccc(Cn2c(CCC(=O)Nc3ccc(OC)c(Cl)c3)nc3cccnc32)cc1`: the survival was 113% (inactive). Take `CCCCSc1nc(O)c(CCC(C)C)c(=O)[nH]1`: the survival was 60% (inactive). The figure for `CC(=O)c1cccc(NC(=O)CCn2nc(C)c(S(=O)(=O)N3CCCCC3)c2C)c1` is 134% (inactive). The figure for `CC(C)NC(=O)c1cnn2c(C(F)F)cc(-c3ccccc3)nc12` is 92% (inactive). With `Cc1cc(C)c(NC(=O)Cn2c(=O)c3cccn3c3ccccc32)c(C)c1` the figure was 51% (inactive). With `CCc1ccc(/C=C(/C#N)c2nc(-c3ccc(C)cc3)cs2)cc1`, the survival is 8% (active).

As to `CCC(C(=O)N1CCN(c2cc(Cl)ccc2C)CC1)n1nc(C)n2c(cc3occc32)c1=O` (configuration not stated), the survival was 69% (inactive). With `Cc1ccc(-c2noc(CNC(=O)c3ccccc3)n2)cc1` the figure was 63% (inactive); with `O=C(Nc1ccc(Cl)cc1)C(NS(=O)(=O)c1cccs1)c1ccccc1` (configuration not stated), 19% (active). `COc1ccccc1N1CCN(C(=O)c2cc3c(=O)n(Cc4ccco4)ccc3nc2C)CC1`: the survival was 80% (inactive). With `Cc1cc(C)cc(NC(=O)c2cc(S(=O)(=O)N3CCc4ccccc43)cn2C)c1` the figure was 63% (inactive); with `CCOc1ccc(-n2c(=O)c3c(C)c(C(=O)N(C)C)sc3n(CC(=O)Nc3c(C)cc(C)cc3C)c2=O)cc1`, 72% (inactive); with `O=C(NCc1ccccc1Cl)c1cc2cccc3c2n1CCS3`, 115% (inactive). Take `Cc1ccc2cccc(NC(=O)COc3cc(C)c(Cl)c(C)c3)c2n1`: the survival was 75% (inactive). The figure for `Cc1ccc(CCNC(=O)c2cc3c(s2)-c2ccccc2OC3)cc1` is 82% (inactive); for `CCCNC(=O)CSc1cn(CC(=O)N2CCCCCC2)c2ccccc12` it is 84% (inactive); for `CNC(=O)Cn1nc(-c2ccc(Cl)cc2)c2ccccc2c1=O` it is 52% (inactive). The figure for `Cc1cc(C)cc(OCC(=O)N(Cc2ccc(C)o2)C2CCS(=O)(=O)C2)c1` (configuration not stated) is 89% (inactive).

For `Cc1ccc(CNC(=O)c2sc3ncnc(N(C)C4CCCCC4)c3c2C)cc1`, the survival is 91% (inactive).

`CCOC(=O)c1c(C)oc2nc(C)nc(Nc3cccc(OC)c3)c12`: the survival was 78% (inactive).

As to `CN(Cc1ccccc1)c1ccc(-c2nc(-c3ccccn3)no2)cc1[N+](=O)[O-]`, the survival was 34% (active). `CCN(CC)C(=O)C1CCN(Cc2ccccc2F)CC1`: the survival is 99% (inactive). On to `COc1ccc2c(c1)-c1nc(NC(=O)c3cccc(Br)c3)sc1CC2`, for which the survival is 51% (inactive). Take `Cc1ccc(C2=NC(c3ccc(F)cc3)=Nc3ccc(C)cc3N2)cc1`: the survival was 72% (inactive). Regarding `COc1ccc2oc(=O)c(C(=O)Nc3cccc(C(=O)O)c3)cc2c1`, the survival is 50% (active). The figure for `CCCCOC(=O)c1ccc(NC2=NS(=O)(=O)c3ccccc32)cc1` is 66% (inactive); for `N#Cc1ccccc1NC(=O)C(=O)NCCc1csc(-c2ccc(C(F)(F)F)cc2)n1` it is 85% (inactive); for `CCn1c(=O)c2sccc2n2c(CCC(=O)Nc3ccc(F)cc3)nnc12` it is 82% (inactive). For the compound `Cc1ccc2nc(-c3ccc(Cl)c(NC(=O)COc4ccc([N+](=O)[O-])cc4)c3)oc2c1`, the survival was 54% (inactive). With `Cc1ccc(C(=O)N2CCN(c3ccccc3)CC2)cc1` the figure was 87% (inactive); with `O=S(=O)(Nc1ccc(Cl)cc1)c1ccc(NS(=O)(=O)c2ccc3c(c2)OCCO3)cc1`, 38% (active); with `Cc1cc(N2CCC(C)CC2)nc2ccc(NC(=O)/C=C/c3cccc(Cl)c3)cc12`, 53% (active). Regarding `Cc1coc2c(C)c3oc(=O)c(CCC(=O)N4CCCCC4)c(C)c3cc12`, the survival is 44% (active). With `Cc1cccc(NC(=O)Cn2nc(N3CCN(c4ccccc4)CC3)ccc2=O)c1C` the figure was 87% (inactive); with `Cc1ccc(S(=O)(=O)N2CCc3cc(C(=O)Nc4ccc(C(F)(F)F)cc4)ccc32)cc1`, 63% (inactive); with `CCCc1ccc(C2Sc3ccccc3NC3=C2C(=O)c2ccccc23)cc1` (configuration not stated), 94% (inactive). The figure for `Cc1cc(Cl)ccc1NC(=O)Cn1nnc2sc(-c3ccccc3)cc2c1=O` is 106% (inactive).

On to `COc1ccc(N2CCN(c3csc4ccccc4c3=O)CC2)cc1`, for which the survival was 81% (inactive).
